Experimental data: PubChem BioAssay (EPA / NIEHS)
Inconclusive results are not listed. The source made the active and inactive calls. Rule for the calls: active = hit-call score of the fitted dose curve at least 0.9, where 1 is the maximum; inconclusive = response in the unintended direction; inactive = score below 0.9.

How the values were obtained:
[1] = biological target: human Raf-1 Proto-Oncogene, serine/threonine Kinase (RAF1), RAF1 (gene 5894) (UniProt P04049); assay: NVS_ENZ_hRAF1: NovaScreen (NVS) Enzymatic Assay for human Raf-1 Proto-Oncogene, serine/threonine Kinase (RAF1) (AID 2283216)
human Raf-1 Proto-Oncogene, serine/threonine Kinase (RAF1), RAF1 (gene 5894), sequence (P04049 whole entry, looked up): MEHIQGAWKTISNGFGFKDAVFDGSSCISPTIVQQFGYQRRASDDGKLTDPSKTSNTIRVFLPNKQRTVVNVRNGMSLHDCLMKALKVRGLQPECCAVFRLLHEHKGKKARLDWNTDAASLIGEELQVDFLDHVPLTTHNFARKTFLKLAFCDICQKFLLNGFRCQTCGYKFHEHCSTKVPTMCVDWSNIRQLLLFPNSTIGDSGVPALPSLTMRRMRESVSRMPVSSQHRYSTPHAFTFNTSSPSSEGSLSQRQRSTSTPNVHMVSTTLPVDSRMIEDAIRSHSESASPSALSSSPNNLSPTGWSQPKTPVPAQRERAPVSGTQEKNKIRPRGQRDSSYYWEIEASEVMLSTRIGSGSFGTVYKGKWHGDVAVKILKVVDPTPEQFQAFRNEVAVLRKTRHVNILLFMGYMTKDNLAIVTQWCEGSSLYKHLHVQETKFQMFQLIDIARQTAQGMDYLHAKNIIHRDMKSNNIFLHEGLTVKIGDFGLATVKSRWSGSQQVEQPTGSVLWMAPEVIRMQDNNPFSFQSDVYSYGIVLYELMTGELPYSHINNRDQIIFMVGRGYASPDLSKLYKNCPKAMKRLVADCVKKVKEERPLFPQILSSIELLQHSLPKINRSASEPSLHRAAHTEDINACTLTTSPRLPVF
How it was run: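 Cell-free recombinant kinase with specific fluorescent substrate, product separated by electrophoretic mobility shift; read 1 h after dosing. Primary screen at 25 uM in duplicate; hits then run in concentration-response up to 50 uM, fitted as loss of signal versus DMSO.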

[2] = biological target: human Vascular Endothelial Growth Factor Receptor 3 (VEGFR3), FLT4 (gene 2324) (UniProt P35916); assay: NVS_ENZ_hVEGFR3: NovaScreen (NVS) Enzymatic Assay for human Vascular Endothelial Growth Factor Receptor 3 (VEGFR3) (AID 2283229)
How it was run: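 Cell-free recombinant VEGFR3 kinase reaction with fluorescent substrate, read 1 h after dosing by electrophoretic mobility shift separation of substrate and product. Single-concentration duplicate screen at 25 uM, then concentration-response up to 50 uM; loss of activity versus DMSO.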

[3] = biological target: human Vascular Endothelial Growth Factor Receptor 1 (VEGFR1), FLT1 (gene 2321) (UniProt P17948); assay: NVS_ENZ_hVEGFR1: NovaScreen (NVS) Enzymatic Assay for human Vascular Endothelial Growth Factor Receptor 1 (VEGFR1) (AID 2283226)
How it was run: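 Cell-free assay of recombinant human VEGFR1 kinase with substrate, measured 1 h after dosing; fluorescence with electrophoretic mobility-shift separation of substrate and product, referenced to DMSO; primary screen at 25 uM in duplicate, actives then run in concentration series.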

[4] = biological target: human Rho Associated Coiled-coil Containing Protein Kinase 1 (ROCK1), ROCK1 (gene 6093) (UniProt Q13464); assay: NVS_ENZ_hROCK1: NovaScreen (NVS) Enzymatic Assay for human Rho Associated Coiled-coil Containing Protein Kinase 1 (ROCK1) (AID 2283214)
How it was run: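 Cell-free recombinant human ROCK1 activity assay; fluorescent substrate and product separated by electrophoretic mobility shift, read 1 h after dosing. Screened in duplicate at 25 uM; loss of signal versus DMSO baseline scored as inhibition.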

[5] = biological target: rabbit Imidazoline 2 Central (I2C), CKB (gene 100009085) (UniProt P00567); assay: NVS_ENZ_rabI2C: NovaScreen (NVS) Enzymatic Assay for rabbit Imidazoline 2 Central (I2C) (AID 2283228)
How it was run: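 Rabbit brain membranes, cell-free; readout by filter-based scintillation counting 1.5 hours after dosing, loss of signal vs DMSO. Initial duplicate test at 25 uM, then concentration-response with 50 uM top concentration.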

[6] = system: rat Monoamine Oxidase, MAO-A, Peripheral (MAOAP), gene 29253; assay: NVS_ENZ_rMAOAP: NovaScreen (NVS) Enzymatic Assay for rat Monoamine Oxidase, MAO-A, Peripheral (MAOAP) (AID 2283237)
How it was run: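 Rat liver mitochondrial membranes served as the MAO-A source, with enzyme activity measured by radiometric scintillation counting 1.17 hours after dosing. Loss of signal was fitted against DMSO; primary screen used 25 uM in duplicate, follow-up used concentration series.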

[7] = biological target: rat Constitutive Nitric Oxide Synthase (CNOS), Nos1 (gene 24598) (UniProt P29476); assay: NVS_ENZ_rCNOS: NovaScreen (NVS) Enzymatic Assay for rat Constitutive Nitric Oxide Synthase (CNOS) (AID 2283236)
How it was run: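 Enzyme activity in rat brain membrane preparation, read 1 h after dosing by filter-based radiometric scintillation counting. Primary screen in duplicate at 25 uM; actives (e.g., ≥30% inhibition) then run in concentration-response up to 50 uM.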

[8] = biological target: human Sirtuin 3 (SIRT3), SIRT3 (gene 23410) (UniProt Q9NTG7); assay: NVS_ENZ_hSIRT3: NovaScreen (NVS) Enzymatic Assay for human Sirtuin 3 (SIRT3) (AID 2283222)
human Sirtuin 3 (SIRT3), SIRT3 (gene 23410), sequence (Q9NTG7 whole entry, looked up): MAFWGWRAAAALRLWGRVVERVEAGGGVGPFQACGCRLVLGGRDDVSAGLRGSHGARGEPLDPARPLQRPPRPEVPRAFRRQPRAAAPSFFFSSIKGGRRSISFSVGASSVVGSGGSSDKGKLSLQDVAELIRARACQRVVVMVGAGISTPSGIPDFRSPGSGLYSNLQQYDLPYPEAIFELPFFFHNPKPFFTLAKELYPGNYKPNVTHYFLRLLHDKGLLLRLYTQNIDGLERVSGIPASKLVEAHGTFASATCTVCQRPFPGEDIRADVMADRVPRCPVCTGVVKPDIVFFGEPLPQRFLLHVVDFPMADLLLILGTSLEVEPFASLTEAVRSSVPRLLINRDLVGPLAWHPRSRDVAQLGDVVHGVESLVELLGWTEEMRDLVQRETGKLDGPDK
How it was run: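 Cell-free enzyme assay with recombinant protein and fluorescent substrate, product separated by electrophoretic mobility shift; read 1 hour after dosing. Screened in duplicate at 25 uM, then singleton concentration-response up to 50 uM; loss of signal versus DMSO.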

[9] = biological target: human Sirtuin 2 (SIRT2), SIRT2 (gene 22933) (UniProt Q8IXJ6); assay: NVS_ENZ_hSIRT2: NovaScreen (NVS) Enzymatic Assay for human Sirtuin 2 (SIRT2) (AID 2283217)
How it was run: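 Cell-free recombinant human SIRT2, fluorescent substrate with product separated by electrophoretic mobility shift, 1 hr. Screened in duplicate at 25 uM; hits rerun singly in concentration-response up to 50 uM, relative to DMSO.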

[10] = biological target: rat Acetylcholinesterase (AChE), Ache (gene 83817) (UniProt P37136); assay: NVS_ENZ_rAChE: NovaScreen (NVS) Enzymatic Assay for rat Acetylcholinesterase (AChE) (AID 2283233)
rat Acetylcholinesterase (AChE), Ache (gene 83817), sequence (P37136 whole entry, looked up): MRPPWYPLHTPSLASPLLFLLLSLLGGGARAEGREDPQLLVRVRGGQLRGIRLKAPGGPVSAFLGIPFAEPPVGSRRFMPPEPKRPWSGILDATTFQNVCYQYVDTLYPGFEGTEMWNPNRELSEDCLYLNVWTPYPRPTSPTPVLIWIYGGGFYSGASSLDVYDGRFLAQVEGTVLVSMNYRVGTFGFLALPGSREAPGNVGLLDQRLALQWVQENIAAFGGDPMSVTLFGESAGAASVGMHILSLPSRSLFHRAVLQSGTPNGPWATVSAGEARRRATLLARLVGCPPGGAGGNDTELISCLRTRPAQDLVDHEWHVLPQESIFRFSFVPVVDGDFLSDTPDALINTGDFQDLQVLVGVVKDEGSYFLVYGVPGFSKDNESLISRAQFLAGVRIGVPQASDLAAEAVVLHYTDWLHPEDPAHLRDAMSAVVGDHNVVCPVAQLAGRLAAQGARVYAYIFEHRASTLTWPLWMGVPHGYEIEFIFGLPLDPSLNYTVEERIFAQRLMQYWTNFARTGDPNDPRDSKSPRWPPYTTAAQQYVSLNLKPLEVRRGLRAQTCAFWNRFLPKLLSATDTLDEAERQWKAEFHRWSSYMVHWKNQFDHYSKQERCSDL
How it was run: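 Rat brain membrane acetylcholinesterase activity measured colorimetrically 0.33 h after compound addition, loss of signal relative to DMSO. Primary screen in duplicate at 25 uM; actives re-run as concentration-response with 50 uM top concentration.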

[11] = biological target: human Tyrosine Protein Kinase Receptor Tie-2 (Tie2), TEK (gene 7010) (UniProt Q02763); assay: NVS_ENZ_hTie2: NovaScreen (NVS) Enzymatic Assay for human Tyrosine Protein Kinase Receptor Tie-2 (Tie2) (AID 2283225)
human Tyrosine Protein Kinase Receptor Tie-2 (Tie2), TEK (gene 7010), sequence (Q02763 whole entry, looked up): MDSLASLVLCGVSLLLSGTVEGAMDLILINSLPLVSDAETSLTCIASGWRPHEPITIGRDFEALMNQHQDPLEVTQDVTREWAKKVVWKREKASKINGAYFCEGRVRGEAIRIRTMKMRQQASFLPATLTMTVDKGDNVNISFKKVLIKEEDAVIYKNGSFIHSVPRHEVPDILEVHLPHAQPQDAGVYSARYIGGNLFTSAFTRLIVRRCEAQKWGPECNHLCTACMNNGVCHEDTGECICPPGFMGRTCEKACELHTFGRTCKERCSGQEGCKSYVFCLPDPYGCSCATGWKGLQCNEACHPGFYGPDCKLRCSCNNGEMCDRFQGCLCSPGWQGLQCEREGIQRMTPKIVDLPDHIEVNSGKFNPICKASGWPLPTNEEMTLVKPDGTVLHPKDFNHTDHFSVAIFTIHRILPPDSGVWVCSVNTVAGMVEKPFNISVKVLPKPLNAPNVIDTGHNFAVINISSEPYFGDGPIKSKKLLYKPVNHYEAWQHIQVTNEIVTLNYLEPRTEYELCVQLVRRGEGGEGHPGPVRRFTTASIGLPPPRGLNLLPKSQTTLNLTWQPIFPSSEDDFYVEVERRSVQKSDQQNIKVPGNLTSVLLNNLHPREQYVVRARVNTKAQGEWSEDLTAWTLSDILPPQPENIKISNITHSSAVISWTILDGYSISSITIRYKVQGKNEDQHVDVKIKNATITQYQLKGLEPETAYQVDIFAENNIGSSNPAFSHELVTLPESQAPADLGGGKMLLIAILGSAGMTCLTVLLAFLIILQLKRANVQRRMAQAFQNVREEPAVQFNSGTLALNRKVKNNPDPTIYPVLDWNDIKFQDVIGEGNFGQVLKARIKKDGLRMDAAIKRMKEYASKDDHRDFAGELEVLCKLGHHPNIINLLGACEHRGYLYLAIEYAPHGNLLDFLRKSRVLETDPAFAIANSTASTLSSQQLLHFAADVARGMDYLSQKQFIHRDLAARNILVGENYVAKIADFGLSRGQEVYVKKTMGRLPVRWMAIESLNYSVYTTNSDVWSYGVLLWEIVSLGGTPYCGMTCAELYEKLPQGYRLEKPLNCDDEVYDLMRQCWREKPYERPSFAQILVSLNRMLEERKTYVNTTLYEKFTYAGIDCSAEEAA
How it was run: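 Recombinant human Tie2 kinase activity was read cell-free by fluorescence with electrophoretic mobility shift, 1 hour after dosing. The screen used 25 uM in duplicate, then concentration-response up to 50 uM. Signal loss was scored against DMSO.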

[12] = biological target: human SRC Proto-Oncogene, Non-receptor Tyrosine Kinase (SRC), SRC (gene 6714) (UniProt P12931); assay: NVS_ENZ_hSRC: NovaScreen (NVS) Enzymatic Assay for human SRC Proto-Oncogene, Non-receptor Tyrosine Kinase (SRC) (AID 2283223)
human SRC Proto-Oncogene, Non-receptor Tyrosine Kinase (SRC), SRC (gene 6714), sequence (P12931 whole entry, looked up): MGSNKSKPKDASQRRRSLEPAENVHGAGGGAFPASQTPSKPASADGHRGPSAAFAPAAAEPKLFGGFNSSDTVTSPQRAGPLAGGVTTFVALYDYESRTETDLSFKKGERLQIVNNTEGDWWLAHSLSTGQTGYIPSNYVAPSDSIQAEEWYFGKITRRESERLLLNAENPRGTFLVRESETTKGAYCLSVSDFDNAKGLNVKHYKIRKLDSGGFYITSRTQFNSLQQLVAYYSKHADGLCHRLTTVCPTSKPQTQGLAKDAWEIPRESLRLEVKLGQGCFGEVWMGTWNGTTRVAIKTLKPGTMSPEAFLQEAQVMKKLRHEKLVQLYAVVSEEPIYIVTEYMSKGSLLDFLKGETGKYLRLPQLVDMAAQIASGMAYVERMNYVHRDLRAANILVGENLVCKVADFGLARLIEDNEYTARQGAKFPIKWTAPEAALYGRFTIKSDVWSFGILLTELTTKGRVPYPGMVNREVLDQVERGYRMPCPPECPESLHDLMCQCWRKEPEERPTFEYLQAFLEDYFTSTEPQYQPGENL
How it was run: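 Cell-free kinase activity assay with fluorescent substrate, product separated by electrophoretic mobility shift, read 1 h after dosing. Duplicate single point at 25 uM, then concentration-response up to 50 uM; loss of signal versus DMSO.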

[13] = biological target: human Protein Tyrosine Phosphatase Receptor Type F (PTPRF), PTPRF (gene 5792) (UniProt P10586); assay: NVS_ENZ_hPTPRF: NovaScreen (NVS) Enzymatic Assay for human Protein Tyrosine Phosphatase Receptor Type F (PTPRF) (AID 2283213)
How it was run: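 Cell-free fluorescence enzyme assay with recombinant protein and substrate; product separated by electrophoretic mobility shift. Read 1 h after dosing, single 25 uM duplicate screen, then concentration-response up to 50 uM; loss of signal vs DMSO.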

[14] = biological target: human Protein Tyrosine Phosphatase Receptor Type M (PTPRM), PTPRM (gene 5797) (UniProt P28827); assay: NVS_ENZ_hPTPRM: NovaScreen (NVS) Enzymatic Assay for human Protein Tyrosine Phosphatase Receptor Type M (PTPRM) (AID 2283215)
human Protein Tyrosine Phosphatase Receptor Type M (PTPRM), PTPRM (gene 5797), sequence (P28827 whole entry, looked up): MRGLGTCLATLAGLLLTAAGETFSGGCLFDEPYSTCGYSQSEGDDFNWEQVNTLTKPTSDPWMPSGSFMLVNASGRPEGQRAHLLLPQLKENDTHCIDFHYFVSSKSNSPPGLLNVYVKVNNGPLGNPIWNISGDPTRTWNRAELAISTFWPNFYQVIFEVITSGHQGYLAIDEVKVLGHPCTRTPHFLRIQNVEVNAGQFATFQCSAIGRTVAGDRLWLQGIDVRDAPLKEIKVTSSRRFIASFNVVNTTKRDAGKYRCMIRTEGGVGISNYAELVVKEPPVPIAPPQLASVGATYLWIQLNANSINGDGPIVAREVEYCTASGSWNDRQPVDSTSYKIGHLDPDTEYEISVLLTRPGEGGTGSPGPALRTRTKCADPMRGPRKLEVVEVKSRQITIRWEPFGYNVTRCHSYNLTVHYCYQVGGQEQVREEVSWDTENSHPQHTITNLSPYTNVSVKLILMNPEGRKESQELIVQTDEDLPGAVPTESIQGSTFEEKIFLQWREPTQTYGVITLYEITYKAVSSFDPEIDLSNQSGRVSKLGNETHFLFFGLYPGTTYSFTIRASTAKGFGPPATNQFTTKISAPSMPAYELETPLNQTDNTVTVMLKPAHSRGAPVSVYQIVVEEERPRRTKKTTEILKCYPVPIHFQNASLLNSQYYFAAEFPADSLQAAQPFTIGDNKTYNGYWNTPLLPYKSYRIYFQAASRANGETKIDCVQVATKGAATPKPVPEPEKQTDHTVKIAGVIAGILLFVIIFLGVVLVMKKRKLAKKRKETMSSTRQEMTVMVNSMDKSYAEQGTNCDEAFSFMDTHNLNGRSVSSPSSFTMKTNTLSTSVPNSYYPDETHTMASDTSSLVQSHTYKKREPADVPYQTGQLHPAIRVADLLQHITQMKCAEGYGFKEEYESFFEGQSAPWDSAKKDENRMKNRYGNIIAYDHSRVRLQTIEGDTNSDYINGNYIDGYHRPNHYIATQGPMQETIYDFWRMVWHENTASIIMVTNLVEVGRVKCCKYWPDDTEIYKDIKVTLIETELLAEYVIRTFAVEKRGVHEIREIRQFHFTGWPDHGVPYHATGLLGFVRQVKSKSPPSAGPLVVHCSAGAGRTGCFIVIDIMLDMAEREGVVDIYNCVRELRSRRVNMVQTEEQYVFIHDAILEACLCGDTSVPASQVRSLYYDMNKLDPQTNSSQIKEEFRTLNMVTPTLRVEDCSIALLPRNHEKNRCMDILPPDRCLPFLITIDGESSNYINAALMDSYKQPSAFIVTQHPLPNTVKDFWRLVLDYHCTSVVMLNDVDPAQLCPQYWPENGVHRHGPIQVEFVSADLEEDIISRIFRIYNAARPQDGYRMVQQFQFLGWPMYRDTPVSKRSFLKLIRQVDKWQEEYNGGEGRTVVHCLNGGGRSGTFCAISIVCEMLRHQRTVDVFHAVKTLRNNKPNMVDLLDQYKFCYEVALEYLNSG
How it was run: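 Cell-free recombinant PTPRM with fluorogenic substrate; product separated from substrate by electrophoretic mobility shift and read by fluorescence, 1.33 h after dosing. Primary screen single concentration (25 uM) in duplicate; actives retested in concentration series; loss of signal versus DMSO.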

[15] = biological target: human Sirtuin 1 (SIRT1), SIRT1 (gene 23411) (UniProt Q96EB6); assay: NVS_ENZ_hSIRT1: NovaScreen (NVS) Enzymatic Assay for human Sirtuin 1 (SIRT1) (AID 2283219)
How it was run: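 Cell-free recombinant SIRT1 with a fluorescent substrate; substrate and product separated by electrophoretic mobility shift and read by fluorescence intensity, 1 h after dosing. Primary screen at 25 uM in duplicate; hits re-run in concentration-response up to 50 uM, relative to DMSO.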

[16] = biological target: human Vascular Endothelial Growth Factor Receptor 2 (VEGFR2), KDR (gene 3791) (UniProt P35968); assay: NVS_ENZ_hVEGFR2: NovaScreen (NVS) Enzymatic Assay for human Vascular Endothelial Growth Factor Receptor 2 (VEGFR2) (AID 2283230)
How it was run: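 Cell-free recombinant VEGFR2 kinase, fluorescent substrate with electrophoretic mobility-shift separation; read 1 h after dosing. Screened at 25 uM in duplicate, hits to concentration-response up to 50 uM; loss-of-signal versus DMSO.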

[17] = biological target: sheep Cyclooxygenase-2 (Cox2), PTGS2 (gene 443460) (UniProt P79208); assay: NVS_ENZ_oCOX2: NovaScreen (NVS) Enzymatic Assay for sheep Cyclooxygenase-2 (Cox2) (AID 2283231)
How it was run: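 Ovine placental enzyme, cell-free; chemical added, 0.66 h, absorbance (colorimetric). Screen 25 uM in duplicate; ≥threshold hits titrated, top 50 uM. Inhibition = signal loss vs DMSO.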

[18] = biological target: rat Adenylate Cyclase, Forskolin Stimulated, Adcy5 (gene 64532) (UniProt Q04400); assay: NVS_ENZ_rACFSKBinding: NovaScreen (NVS) Enzymatic Assay for rat Adenylate Cyclase, Forskolin Stimulated (AID 2283232)
How it was run: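 Rat forebrain membrane preparation, cell-free, read 1 h after dosing by filter-based scintillation counting. Primary screen in duplicate at 25 uM; actives (e.g. ≥30% inhibition) rerun in concentration-response up to 50 uM; fit versus DMSO.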

SMILES: CCCOc1nn(C(=O)NS(=O)(=O)c2ccccc2C(=O)OC)c(=O)n1C
- outcome [1]: inactive
- outcome [2]: inactive

SMILES: CCOP(=S)(OCC)SCCSCC
- outcome [3]: inactive

SMILES: CCC(=O)Nc1ccc(Cl)c(Cl)c1
- outcome [4]: inactive
- AC50 [5]: 15.7 µM (active)
- AC50 [6]: 6.9 µM (active)

SMILES: CN(C)NC(=O)CCC(=O)O
- outcome [1]: inactive

SMILES: CCCCN(CC)c1c([N+](=O)[O-])cc(C(F)(F)F)cc1[N+](=O)[O-]
- outcome [7]: inactive

SMILES: COc1ccc(C(=CC(=O)N2CCOCC2)c2ccc(Cl)cc2)cc1OC
- outcome [8]: inactive

SMILES: O=C(O)c1cc(Oc2ccc(C(F)(F)F)cc2Cl)ccc1[N+](=O)[O-]
- outcome [9]: inactive

SMILES: CCOC(=O)CC(SP(=O)(OC)OC)C(=O)OCC (stereo unspecified)
- AC50 [10]: 0.917 µM (active)

SMILES: CCCCOC(=O)c1ccccc1C(=O)O
- outcome [11]: inactive

SMILES: CCNc1nc(Cl)nc(NC(C)(C)C#N)n1
- outcome [12]: inactive

SMILES: CC(=NC#N)N(C)Cc1ccc(Cl)nc1
- outcome [13]: inactive
- outcome [10]: inactive

SMILES: O=[N+]([O-])c1cc(C(F)(F)F)c(Cl)c([N+](=O)[O-])c1Nc1ncc(C(F)(F)F)cc1Cl
- outcome [14]: inactive
- outcome [11]: inactive
- outcome [10]: inactive

SMILES: CC[C@H](C)[C@H]1O[C@]2(C=C[C@@H]1C)C[C@@H]1C[C@@H](C/C=C(\C)[C@@H](O[C@H]3C[C@H](OC)[C@@H](O[C@H]4C[C@H](OC)[C@@H](NC)[C@H](C)O4)[C@H](C)O3)[C@@H](C)/C=C/C=C3\CO[C@@H]4[C@H](O)C(C)=C[C@@H](C(=O)O1)[C@]34O)O2
- AC50 [14]: 9.67 µM (active)
- AC50 [9]: 25 µM (active)
- outcome [15]: inactive
- AC50 [8]: 1.25 µM (active)
- AC50 [12]: 34 µM (active)
- outcome [11]: inactive
- outcome [16]: inactive
- AC50 [17]: 0.0396 µM (active)
- outcome [6]: inactive

SMILES: Nc1c(Cl)cc([N+](=O)[O-])cc1Cl
- outcome [14]: inactive
- outcome [7]: inactive
- AC50 [6]: 18 µM (active)

SMILES: Cc1ccn2nc(S(=O)(=O)Nc3c(F)cccc3F)nc2n1
- outcome [18]: inactive

SMILES: CC(C1CC1)C(O)(Cn1cncn1)c1ccc(Cl)cc1 (stereo unspecified)
- outcome [12]: inactive

SMILES: C#CC(C)(C)NC(=O)c1cc(Cl)cc(Cl)c1
- outcome [5]: inactive

SMILES: CNC(=O)ON=C(C)SC
- AC50 [10]: 3.86 µM (active)

SMILES: COP(=O)(NC(C)=O)SC (stereo unspecified)
- outcome [7]: inactive

SMILES: CCCOCC(=Nc1ccc(Cl)cc1C(F)(F)F)n1ccnc1
- outcome [1]: inactive
